In PubChem BioAssay one finds composite z-score and z-score data, which are given here for four molecules.

The structures appear in SMILES notation. Several values for one entry are separate records, joined by “and”; a condition that tells them apart may be missing. Equal values may be shown once. Activity calls are given as the source filed them. Unless noted, the rule behind the calls is not given here.

A short description of experiment [1]: anti-His antibody binders, primary screen, artefact control for SMM control protein annotation, biochemical, small-molecule microarray, 635 nm fluorescence (AID 1128).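 Note: score merges feature fluorescence with signal-to-noise for each printed compound spot.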 As to conditions: anti-His Alexa647 antibody binding, higher = more signal.
In experiment [2] the test system is Human papillomavirus type 1a E7 protein (residues 1-88). In words: HPV1a E7 small-molecule binders, primary screen, biochemical, small-molecule microarray, residues 1-88, 635 nm (AID 1129). The note with it: small-molecule microarray binding, fluorescence 635 nm; higher = more signal.
Experiment [3] has as its target Focal adhesion kinase 1 (Homo sapiens) (UniProt Q05397). Kind of experiment: small-molecule microarray binders of FAK, primary screen, biochemical, 635/667 nm fluorescence, BSA, DTT (AID 1130).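 Note: composite of spot emission at 667 nm and signal to noise over triplicate slides.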 The note with it: PTK2 binding, 635 nm fluorescence, higher = more signal.
Experiment [4] deals with Fibrinogen (Alexa647-labelled). In words: fibrinogen binders on compound microarrays, profiling panel, artefact control for SMM control-protein annotation, biochemical, small-molecule microarray, 635/667 nm fluorescence (AID 1131).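 Note: z-score merges 667 nm fluorescence with per-spot signal-to-noise over triplicate slides.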 As to conditions: fibrinogen-A647 binding fluorescence, higher = more signal.
Experiment [5] concerns the target Follistatin (Homo sapiens) (UniProt P19883). Kind of experiment: follistatin binders on small-molecule microarrays, primary screen, biochemical, small-molecule microarray, 635/667 nm fluorescence (AID 1132). As to conditions: FST binding, 635 nm fluorescence, higher = more signal.
In experiment [6] the target is Fibroblast growth factor 2 (Homo sapiens) (UniProt P09038). In words: FGF2 binders on small-molecule microarrays, primary screen, biochemical, small-molecule microarray, 635/667 nm fluorescence (AID 1133). The note with it: small-molecule microarray binding, FGF2, fluorescence 635/667; higher = more signal.
Experiment [7] in a line: mitochondrial membrane potential change in A549 cells, profiling panel, cell-based, JC-1 fluorescence, basal, 24 h, 100 nL (AID 1138).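 Note: A549 lung adenocarcinoma cells under basal conditions with no added stimulus; test concentration not given here.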 The note with it: higher = more signal.
Another experiment has as its system Lefty1. In words: Lefty1 binders on small-molecule microarrays, primary screen, biochemical, small-molecule microarray, 635/667 nm fluorescence (AID 1139). The note with it: small-molecule microarray binding, fluorescence 635/667; higher = more signal.
The test system of experiment [8] is wheat germ agglutinin (Triticum aestivum), Alexa647-labelled. Kind of experiment: wheat germ agglutinin binders on compound microarrays, profiling panel, artefact control for SMM control-protein annotation, biochemical, small-molecule microarray, 635/667 nm fluorescence (AID 1140).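 Note: score merges 667 nm feature emission with signal to noise over triplicate slides.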 As to conditions: WGA-A647 binding, 635 nm fluorescence, higher = more signal.
Experiment [9] deals with Luciferin 4-monooxygenase (Photinus pyralis) (UniProt P08659). Kind of experiment: firefly luciferase enzyme inhibitors, primary screen, biochemical, luminescence, purified enzyme, 2006 set (AID 1141).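 Note: cell-free assay with purified firefly luciferase at 100 ng per well in PBS; test concentration not given here.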 As to conditions: SteadyGlo luminescence, 30 min, higher = more signal, called active from +8 up or from −8 down.
The subject of experiment [10] is Wnt5a (protein binding on small-molecule microarray). Kind of experiment: Wnt5a binders on small-molecule microarray, primary screen, biophysical, 635/667 nm fluorescence (AID 1142).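 Note: fluorescence read at 667 nm with signal to noise per printed feature.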 The note with it: 635 nm fluorescence, higher = more signal.
The nature of experiment [11]: cell viability in Huh7 cells, primary screen, cytotoxicity control for HCV replication inhibitor project, CellTiter-Glo luminescence, basal, 48 h (AID 1143).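 Note: Huh7 hepatoma cells carrying a hepatitis C replication reporter with no stimulus; test concentration not given here.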 The note with it: Huh7 HCV replicon, higher = more signal, called active from +8 up or from −8 down. (Cellular ATP, detected with luciferase, serves as a proxy for viable cell number.)
The nature of experiment [12]: P. aeruginosa biofilm formation inhibitors, primary screen, PAO1 strain, BacTiter-Glo luminescence, LB-PBS (AID 1144). The note with it: 12 h, higher = more signal.
Experiment [13] can be described thus: CREB reporter modulators without forskolin, primary screen, cell-based, PC12, CRE-LacZ reporter, unstimulated (AID 1145). As to conditions: no forskolin, luminescence, 4.5 h, higher = more signal, called active from +8 up or from −8 down.
Experiment [14] can be described thus: CREB reporter modulators under forskolin, primary screen, cell-based, PC12, CRE-LacZ reporter, forskolin-stimulated (AID 1146).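 Note: PC12 cells with 6xCRE LacZ reporter stimulated by forskolin 10 µM; beta-galactosidase reporter signal reflecting CREB driven transcription.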 The note with it: luminescence, 4.5 h, higher = more signal, called active from +8 up or from −8 down.
Experiment [15] addresses Streptavidin (Streptomyces avidinii) (UniProt P22629). Kind of experiment: streptavidin binders on small-molecule microarray, primary screen, artefact control for SMM compound annotation, biophysical, 635/667 nm fluorescence (AID 1147).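 Note: signal reflects streptavidin binding to arrayed compounds as a control protein.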 The note with it: streptavidin binding, higher = more signal.
Experiment [16] in a line: small-molecule binders of probe aInhba, primary screen, biochemical, small-molecule microarray, 635/667 nm fluorescence (AID 1148).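 Note: score merges 667nm spot fluorescence with signal-to-noise for antibody binding to printed compounds.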 The note with it: higher = more signal.
Experiment [17] addresses Torsin-1A (Homo sapiens) (UniProt O14656). Kind of experiment: torsin A binders from cell lysate, primary screen, small-molecule microarray, wild-type, 635/667 nm (AID 1149). As to conditions: COS7 hTOR1A-WT lysate, 635 nm fluorescence, higher = more signal.
Experiment [18] has the same target. In words: small-molecule binders of mutant TOR1A in lysate, primary screen, cell lysate, small-molecule microarray, COS7 lysate, 635/667 nm fluorescence (AID 1150).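 Note: score pools 667 nm emission and signal to noise measuring lysate protein binding.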 As to conditions: COS7 hTOR1A mutant lysate, 635 nm fluorescence, higher = more signal.
The subject of experiment [19] is Sonic hedgehog protein (Shh). In words: small-molecule binders of Shh protein, primary screen, biochemical, small-molecule microarray, 635/667 nm fluorescence (AID 1151).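 Note: Shh protein binding to compounds spotted on small-molecule microarray slides; score combines spot fluorescence intensity with signal-to-noise across triplicate slides.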 As to conditions: small-molecule microarray binding, 635 nm fluorescence; higher = more signal.

Fibroblast growth factor 2 (Homo sapiens), sequence (P09038 whole entry, looked up): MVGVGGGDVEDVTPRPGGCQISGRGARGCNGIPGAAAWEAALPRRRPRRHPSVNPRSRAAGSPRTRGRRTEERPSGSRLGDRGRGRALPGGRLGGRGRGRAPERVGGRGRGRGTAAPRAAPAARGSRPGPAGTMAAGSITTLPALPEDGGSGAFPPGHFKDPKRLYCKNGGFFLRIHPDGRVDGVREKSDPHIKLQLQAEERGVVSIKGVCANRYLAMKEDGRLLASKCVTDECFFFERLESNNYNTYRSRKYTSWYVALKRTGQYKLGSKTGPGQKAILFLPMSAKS
Streptavidin (Streptomyces avidinii), sequence (P22629 whole entry, looked up): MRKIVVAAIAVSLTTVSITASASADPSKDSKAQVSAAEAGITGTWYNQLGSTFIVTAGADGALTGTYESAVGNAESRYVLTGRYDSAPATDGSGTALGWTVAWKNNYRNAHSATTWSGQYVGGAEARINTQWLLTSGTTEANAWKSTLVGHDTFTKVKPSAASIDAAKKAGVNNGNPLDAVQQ
Luciferin 4-monooxygenase (Photinus pyralis), sequence (P08659 whole entry, looked up): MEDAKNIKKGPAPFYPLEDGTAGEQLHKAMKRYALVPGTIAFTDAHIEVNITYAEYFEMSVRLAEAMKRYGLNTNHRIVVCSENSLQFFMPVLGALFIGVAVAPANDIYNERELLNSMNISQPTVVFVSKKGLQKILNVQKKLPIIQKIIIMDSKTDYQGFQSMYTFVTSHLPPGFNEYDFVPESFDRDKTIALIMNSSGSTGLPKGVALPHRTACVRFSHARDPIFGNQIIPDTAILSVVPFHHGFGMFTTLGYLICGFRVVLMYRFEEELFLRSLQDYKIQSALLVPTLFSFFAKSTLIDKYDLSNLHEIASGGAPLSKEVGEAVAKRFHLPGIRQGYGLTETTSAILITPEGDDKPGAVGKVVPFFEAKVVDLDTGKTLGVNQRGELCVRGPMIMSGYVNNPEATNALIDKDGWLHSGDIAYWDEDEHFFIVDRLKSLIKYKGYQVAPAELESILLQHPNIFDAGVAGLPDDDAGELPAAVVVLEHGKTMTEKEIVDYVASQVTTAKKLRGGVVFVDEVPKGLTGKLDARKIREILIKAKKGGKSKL
Focal adhesion kinase 1 (Homo sapiens), sequence (Q05397 whole entry, looked up): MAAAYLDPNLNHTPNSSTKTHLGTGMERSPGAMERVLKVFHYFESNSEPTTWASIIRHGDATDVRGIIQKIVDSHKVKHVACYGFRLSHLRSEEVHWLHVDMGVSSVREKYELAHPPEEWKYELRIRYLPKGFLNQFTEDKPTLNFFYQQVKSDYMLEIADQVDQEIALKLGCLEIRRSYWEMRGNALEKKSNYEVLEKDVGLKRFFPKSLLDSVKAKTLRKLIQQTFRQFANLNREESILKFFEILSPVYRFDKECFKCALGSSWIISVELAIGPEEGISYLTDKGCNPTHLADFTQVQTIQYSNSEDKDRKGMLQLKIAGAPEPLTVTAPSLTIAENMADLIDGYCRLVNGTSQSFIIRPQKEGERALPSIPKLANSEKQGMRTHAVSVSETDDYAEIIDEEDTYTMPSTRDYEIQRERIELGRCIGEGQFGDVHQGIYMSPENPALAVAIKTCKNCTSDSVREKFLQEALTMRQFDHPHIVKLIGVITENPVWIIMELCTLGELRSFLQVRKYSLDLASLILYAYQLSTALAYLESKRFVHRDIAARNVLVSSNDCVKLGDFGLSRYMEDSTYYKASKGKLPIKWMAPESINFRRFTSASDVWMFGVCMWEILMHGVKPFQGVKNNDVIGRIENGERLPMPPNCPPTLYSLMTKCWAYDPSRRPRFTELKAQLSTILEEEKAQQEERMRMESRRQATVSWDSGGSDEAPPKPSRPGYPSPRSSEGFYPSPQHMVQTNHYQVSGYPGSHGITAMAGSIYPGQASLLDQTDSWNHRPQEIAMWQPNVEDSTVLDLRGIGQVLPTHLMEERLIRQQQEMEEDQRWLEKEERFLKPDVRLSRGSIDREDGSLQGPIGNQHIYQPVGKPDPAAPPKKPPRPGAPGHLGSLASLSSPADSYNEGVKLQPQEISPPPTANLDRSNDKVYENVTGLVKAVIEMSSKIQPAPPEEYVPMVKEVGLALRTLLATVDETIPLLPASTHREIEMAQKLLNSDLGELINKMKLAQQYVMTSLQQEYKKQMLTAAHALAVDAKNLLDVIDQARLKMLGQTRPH
Follistatin (Homo sapiens), sequence (P19883 whole entry, looked up): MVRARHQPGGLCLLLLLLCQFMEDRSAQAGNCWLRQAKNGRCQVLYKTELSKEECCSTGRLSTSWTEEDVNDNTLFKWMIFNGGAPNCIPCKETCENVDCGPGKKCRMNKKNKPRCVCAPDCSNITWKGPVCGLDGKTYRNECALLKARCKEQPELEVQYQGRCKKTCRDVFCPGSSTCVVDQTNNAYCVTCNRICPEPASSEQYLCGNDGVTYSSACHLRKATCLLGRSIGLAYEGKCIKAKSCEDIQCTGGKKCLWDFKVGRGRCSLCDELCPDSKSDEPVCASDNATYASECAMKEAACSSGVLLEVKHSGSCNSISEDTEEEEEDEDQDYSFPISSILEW
Torsin-1A (Homo sapiens), sequence (O14656 whole entry, looked up): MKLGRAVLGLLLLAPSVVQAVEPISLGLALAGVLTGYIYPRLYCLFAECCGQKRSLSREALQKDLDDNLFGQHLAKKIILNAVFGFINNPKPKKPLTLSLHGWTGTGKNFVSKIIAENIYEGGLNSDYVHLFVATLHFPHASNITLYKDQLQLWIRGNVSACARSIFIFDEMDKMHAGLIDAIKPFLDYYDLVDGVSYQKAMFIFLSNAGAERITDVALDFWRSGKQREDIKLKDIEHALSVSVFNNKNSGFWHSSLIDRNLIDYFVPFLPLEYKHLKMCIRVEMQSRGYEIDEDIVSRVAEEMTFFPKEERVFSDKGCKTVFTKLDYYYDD

On to `C=CCN(CCCCC)C(=O)C1N(CCOCCO)C(=O)C2C(C(=O)O)C3C=CC21O3` (stereo not given), for which the composite z-score in experiment [1] was -0.749 and -1.54; in experiment [2], -1.08 and -0.838; in [3], -0.527 and -1.09; in experiment [4], -1.97 and -0.97; in experiment [5], -0.98 and -2.75; in experiment [6], -2.29 and -2.04. The composite z-score was -1.41 and -1.91 in the experiment with Lefty1; -1.19 and -2.06 in experiment [8]; -1.49 and -0.76 in experiment [10]; -1.6 and -1.66 in experiment [15]; -0.278 and -0.3 in experiment [16]; -2.98 and -2.79 with Torsin-1A (Homo sapiens) [17]. Besides, the composite z-score with Torsin-1A (Homo sapiens) [18] was -0.411 and -1.26; in [19] it was -1.44 and -0.292. Besides, the z-score in experiment [7] is 0.586 and -0.536; in experiment [9] it was 0.171 (inactive) and 0.472 (inactive); in [11] it was 0.41 (inactive) and -0.417 (inactive); in experiment [12], 1.73 (inactive) and 1.24 (inactive); in [13] it was 0.866 (inactive) and 0.601 (inactive); in experiment [14], 0.17 (inactive) and -0.469 (inactive).
Consider `C=CCN(C(=O)C(c1cccs1)N(CCOCCO)C(=O)/C=C\C(=O)O)C(C)(C)C` (stereo not given), for which the composite z-score in experiment [1] was -1.68 and -1.56; in experiment [2], -1.4 and -0.488; in experiment [3] it was -1.37 and -0.35; in experiment [4], -0.7 and -1.15; in [5] it was -2.15 and -0.795; in [6], -1.7 and -1.19. In addition, the composite z-score in the experiment with Lefty1 was -1.66 and -1.83; in [8] it was -1.04 and -0.022; in experiment [10], -0.775 and -0.776; in experiment [15], -1.89 and -1.22; in [16], -0.251 and -0.176; in the experiment with Torsin-1A (Homo sapiens) [17], -1.26 and -0.984. Further, the composite z-score with Torsin-1A (Homo sapiens) [18] was -1.79 and -2.02; in experiment [19], -1.27 and -0.703. The z-score in [7] is 1.01 and 1.41; in experiment [9], -1.5 (inactive) and -1.32 (inactive); in [11] it was -0.199 (inactive) and -0.0585 (inactive); in experiment [12] it was -1.2 (inactive) and -0.384 (inactive); in experiment [13], 1.42 (inactive) and 0.191 (inactive); in experiment [14] it was 0.005 (inactive) and -0.599 (inactive).
Turning to `COC(=O)C1=C(C)N(Cc2ccccc2)[C@]23O[C@](C(=O)OC)(C(=O)N2[C@@H]1c1ccccc1)[C@H]1CCCC(=O)[C@H]13`, the composite z-score was 0.677 and 1.34 in experiment [1]; 0.312 and 0.104 in [2]; -0.035 and 0.215 in [3]; 0.753 and 0.377 in [4]; 0.372 and 0.544 in experiment [5]; 0.349 and 0.456 in experiment [6]. The composite z-score with Lefty1 was 0.784 and 0.694; in experiment [8], 0.528 and -0.124; in experiment [10], 0.04 and -0.0686; in [15], 0.3; in experiment [16] it was 0.114 and -0.018; in the experiment with Torsin-1A (Homo sapiens) [17] it was 0.165 and 0.434. Further, the composite z-score with Torsin-1A (Homo sapiens) [18] is 0.815 and 0.262; in experiment [19] it was 0.396 and 0.436. In addition, the z-score is 0.455 and -0.75 in [7]; -0.5 (inactive) and 0.264 (inactive) in experiment [9]; -3.29 (inactive) and -2.24 (inactive) in [11]; -0.375 (inactive) and -1.01 (inactive) in experiment [12]; 0.563 (inactive) and 2.64 (inactive) in experiment [13]; -0.771 (inactive) and -0.693 (inactive) in experiment [14].
In the case of `COc1ccc(-c2ccc3c(n2)CCCN3CC(O)CN2CCCc3nc(-c4ccc(Br)cc4)ccc32)cc1` (stereo not given), the composite z-score in experiment [1] is 1.33 and 1.2; in experiment [2], 0.601 and 0.387; in experiment [3], 0.665 and 0.748; in [4] it was 0.572 and 0.757; in experiment [5], 0.922 and 0.796; in experiment [6], 0.6 and 0.609. Further, the composite z-score with Lefty1 was 1.02 and 0.514; in [8] it was 0.557 and 0.333; in [10] it was 0.353 and 0.0813; in [15], 1.41 and 0.932; in [16], 0.136 and 0.204; in the experiment with Torsin-1A (Homo sapiens) [17] it was 0.438 and 0.224. Also, the composite z-score with Torsin-1A (Homo sapiens) [18] is 0.528 and 0.588; in experiment [19], 1.03 and 0.76. Besides, the z-score was 1.45 and 0.555 in experiment [7]; -0.254 (inactive) and 0.147 (inactive) in [9]; -1.86 (inactive) and -0.196 (inactive) in experiment [11]; 0.766 (inactive) and 0.0378 (inactive) in [12]; -0.434 (inactive) and -0.161 (inactive) in [13]; -0.152 (inactive) and -0.116 (inactive) in [14].
